In the supplement of paper PMC12340641:
Counter-ions that a name gives are not always drawn.

Legend:
[1] = target: IKZF1 (dCK*-IKZF1 fusion in HEK293FT) (UniProt Q13422); test: inhibition of IKZF1 HTRF signal (DMSO = 0%, pomalidomide 10 uM = 100%); higher = lower IKZF1 protein level; conditions: compound concentration: 5 uM, overnight (~20 h)
In short: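 For percent inhibition of IKZF1 signal, each plate was normalised to vehicle and to a reference degrader. Cells were HEK293FT stably expressing an IKZF1 fusion, plated at 2000/well in 384-well format and treated overnight at 37 °C with 5 μM compound, one well each. Lysates were probed overnight with a commercial HTRF total-IKZF1 antibody kit, with the 665/620 nm ratio background-subtracted and vehicle and degrader fixed at 0% and 100%.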

HEK293FT dCK*-only = test: relative growth in counter assay (no AraC = 100%, AraC + DMSO = 0%); higher = more growth rescue independent of IKZF1; conditions: compound concentration: 5 uM; AraC concentration: 0.3 uM; overnight pretreatment + 4 days AraC
In short: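 HEK293FT cells carrying only an engineered kinase construct were plated at 300 per well (384-well) and given 5 μM compound 2 h later. Following overnight at 37 °C, a nucleoside suicide substrate (0.3 μM) plus medium was added for 4 days. Hoechst 33342-stained nuclei were imaged and counted on day 5, with 100% assigned to wells without suicide substrate and 0% to substrate plus vehicle on each plate.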

HEK293FT dCK*-IKZF1 = test: relative growth recovery (pomalidomide 10 uM = 100%, DMSO = 0%); higher = more growth rescue (IKZF1 fusion degradation); conditions: compound concentration: 5 uM; AraC concentration: 0.3 uM; overnight pretreatment + 4 days AraC
In short: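 Means of duplicates from different days are given for growth recovery, normalised per plate against a reference degrader and vehicle. The reference degrader set the 100% level and vehicle the 0% level. HEK293FT cells stably expressing a deoxycytidine kinase–IKZF1 fusion (300/well, 384-well) received 5 μM compound 2 h after seeding and, after overnight at 37 °C, 0.3 μM of a nucleoside suicide substrate plus medium for 4 days. Nuclei stained with Hoechst 33342 were then counted by whole-well imaging on day 5.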

Chain of IKZF1 (dCK*-IKZF1 fusion in HEK293FT) (Q13422 whole entry, looked up, the tested form may be a part): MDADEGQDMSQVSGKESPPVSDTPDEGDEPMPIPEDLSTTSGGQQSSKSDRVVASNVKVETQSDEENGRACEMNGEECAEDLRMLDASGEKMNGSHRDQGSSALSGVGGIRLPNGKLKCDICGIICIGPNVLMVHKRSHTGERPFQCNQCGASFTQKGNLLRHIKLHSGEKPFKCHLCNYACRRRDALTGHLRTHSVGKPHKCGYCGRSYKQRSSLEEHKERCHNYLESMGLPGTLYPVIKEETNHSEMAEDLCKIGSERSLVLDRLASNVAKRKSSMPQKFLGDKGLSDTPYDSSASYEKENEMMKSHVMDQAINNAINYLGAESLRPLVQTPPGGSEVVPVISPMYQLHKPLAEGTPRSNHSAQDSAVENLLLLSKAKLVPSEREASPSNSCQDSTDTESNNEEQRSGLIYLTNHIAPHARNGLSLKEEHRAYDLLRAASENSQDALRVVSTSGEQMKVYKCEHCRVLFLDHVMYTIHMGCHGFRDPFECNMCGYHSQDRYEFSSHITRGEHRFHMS

| Structure (SMILES) | inhibition of IKZF1 HTRF signal [1] | relative growth in counter assay (HEK293FT dCK*-only) | relative growth recovery (HEK293FT dCK*-IKZF1) |
| --- | --- | --- | --- |
| C[C@@H]1CC(=O)c2c(ccc3c2C(=O)c2cccc(O)c2C3=O)C1 [ochromycinone] | 14.5% | 6.7% | -2.08% |
| CC(C)[C@@H]1CC[C@@H](C)C[C@@H]1P(=O)(c1ccccc1)c1ccccc1 | -20.4% | 3.21% | -0.475% |
| Oc1c(I)cc(I)c2cccnc12 | -30.6% | -11.2% | -3.46% |
| O=C(/C=C/c1ccc(O)c(O)c1)OCCc1ccccc1 [caffeic-acid-phenethyl-ester] | -31.4% | -29% | -7.03% |
| Cn1c(NCCN(CCO)CCCc2ccc([N+](=O)[O-])cc2)cc(=O)n(C)c1=O [nifekalant] | -33.5% | -3.87% | 3.56% |
| CCCCCCCCN=c1ccn(CCCCCCCCCCn2ccc(=NCCCCCCCC)cc2)cc1 [Octenidine Dihydrochloride] | 64.7% | -35.3% | -14.7% |
| COc1cccc2c1C(=O)c1c(O)c3c(c(O)c1C2=O)C[C@@](O)(C(=O)CO)C[C@@H]3O[C@H]1C[C@H](N)[C@H](O[C@@H]2CCCCO2)[C@H](C)O1 [Pirarubicin] | 37.3% | -33.8% | -13.1% |
| CCc1c2c(nc3ccc(OC(=O)N4CCC(N5CCCCC5)CC4)cc13)-c1cc3c(c(=O)n1C2)COC(=O)[C@]3(O)CC [Irinotecan HCl] | -17.6% | -35.4% | -15.1% |
| O=C(/C=C/c1ccc(O)c(O)c1)c1ccc(O)cc1O [Butein] | 8.77% | -27.3% | -8.42% |
| Oc1c(Br)cc(Br)c2cccnc12 | 1.09% | -4.45% | -2.54% |
| OCCN=CCNc1ccc(NCCNCCO)c2c(O)c3c(O)ccc(O)c3c(O)c12 [Mitoxantrone HCl] | -45.5% | -34.8% | -13.6% |
| O=C(Nc1ccc(Cl)nc1)c1ccc(Cl)cc1 | -32.9% | 4.25% | 3.85% |
| COc1c(C)c2c(c(O)c1C/C=C(\C)CCC(=O)O)C(=O)OC2 | -27.2% | -31.1% | -11.7% |
| Cc1cc(NC(=O)C(c2ccccc2)N2CCCc3ccccc32)no1 (configuration not stated) | -21.4% | -9.71% | 1.48% |
| Fc1ccc(C(c2ccc(F)cc2)N2CCN(C/C=C/c3ccccc3)CC2)cc1 [flunarizine] | -47% | 1.76% | -0.165% |
| CCCCCCCCNC(C)C(O)c1ccc(SC(C)C)cc1 (configuration not stated) | -32.8% | 7.28% | -0.84% |
| Fc1ccc(CNc2ncnc3ccc(F)cc23)cc1 [spautin-1] | 8.67% | -2.11% | 5.96% |
| CC(=O)N(OCc1ccccc1)[C@@H]1c2cc(C#N)ccc2OC(C)(C)[C@H]1O | -1.85% | 4.48% | -0.925% |
| NC1CC(O[C@H]2C[C@@]([C@@](C)=O)(O)CC3=C2C(O)=C5C(C(C4=CC=CC(OC)=C4C5=O)=O)=C3O)OC(C)C1O (some centres not stated) [daunorubicin] | 22% | -35.4% | -14.9% |
| CCCCC1C(=O)N(c2ccccc2)N(c2ccc(O)cc2)C1=O (configuration not stated) | -36.3% | -34.9% | -12.7% |
| CCN(CCCCCOCC(=O)N[C@H](C(=O)N1C[C@H](O)C[C@H]1C(=O)N[C@@H](C)c1ccc(-c2scnc2C)cc1)C(C)(C)C)CCOc1ccc(C(=O)c2c(-c3ccc(O)cc3)sc3cc(O)ccc23)cc1 | 3.72% | 13.8% | 11% |
| COc1ccc2c(C)nc(Nc3nc(C)c(C)c(O)n3)nc2c1 [madrasin] | -28.1% | 6.01% | 0.18% |
| CN1CCCCC1CCN1c2ccccc2Sc2ccc(S(C)=O)cc21 (configuration not stated) [mesoridazine besylate] | -49.8% | 10.8% | -0.555% |
| O=S(=O)(O)CCCS(=O)(=O)O | 17.9% | 1.16% | -1.31% |
| O=C(c1cc(S(=O)(=O)Nc2ccccc2F)c(F)cc1Cl)N1CCN2CCC[C@@H]2C1 | -26% | -1.66% | -3.52% |
| Cc1cccc(C)c1NC(=O)C(C)N (configuration not stated) [Tocainide] | 20.5% | -12.9% | -3.04% |
| CCc1nc(N)nc(N)c1-c1ccc(Cl)cc1 | 18% | 3.95% | -0.245% |

| Structure (SMILES) | inhibition of IKZF1 HTRF signal [1] | relative growth in counter assay (HEK293FT dCK*-only) | relative growth recovery (HEK293FT dCK*-IKZF1) |
| --- | --- | --- | --- |
| O=C(NCCO[N+](=O)[O-])c1cccnc1 | -26.3% | -5.9% | -1.74% |
| CCN1CCN(Cc2ccc(-c3cc4c(N[C@H](C)c5ccccc5)ncnc4[nH]3)cc2)CC1 | -37.1% | -18.1% | -8.18% |
| Cc1cc(Nc2ncc(Cl)c(Nc3ccccc3S(=O)(=O)C(C)C)n2)c(OC(C)C)cc1C1CCN(CC(=O)NCCOCCOCCOCCOCCOCCNc2cccc3c2C(=O)N(C2CCC(=O)NC2=O)C3=O)CC1 (configuration not stated) | 54.5% | 6.9% | 64.6% |
| C[C@H]1O[C@@H](n2cc(F)c(=O)[nH]c2=O)[C@H](O)[C@@H]1O | -24.1% | -10.6% | 0.84% |
| CCC1(O)CC2CN(CCc3c([nH]c4ccccc34)[C@@](C(=O)OC)(c3cc4c(cc3OC)N(C=O)C3[C@]45CCN4CC=C[C@@](CC)([C@@H](OC(C)=O)[C@]3(O)C(=O)OC)[C@H]45)C2)C1 (some centres not stated) [Vincristine sulfate] | -23.3% | -33.7% | -11.8% |
| CC(CN(C)C)CN1c2ccccc2Sc2ccccc21 (configuration not stated) [trimeprazine] | 15.3% | 7.5% | -1.37% |
| O=C(c1ccc(Nc2nccc(-c3cc4ccccc4s3)n2)cc1)N1CCC(N2CCCC2)CC1 | -31.3% | -35.2% | -14.3% |
| CC[C@@]1(O)C(=O)OCc2c1cc1n(c2=O)Cc2cc3c(N)cccc3nc2-1 [9-aminocamptothecin] | 31.3% | -33.7% | -12.4% |
| CCCCC(=O)OCC(=O)[C@]1(O)Cc2c(O)c3c(c(O)c2[C@@H](O[C@H]2C[C@H](NC(=O)C(F)(F)F)[C@H](O)[C@H](C)O2)C1)C(=O)c1c(OC)cccc1C3=O [Valrubicin] | -26.2% | -34.4% | -11.8% |
| Cc1cc(/C=C/c2ccc3cc(N(C)C)ccc3[n+]2C)c(C)n1-c1ccccc1.Cc1cc(/C=C/c2ccc3cc(N(C)C)ccc3[n+]2C)c(C)n1-c1ccccc1 [pyrvinium] | 76.3% | -34.4% | -13.1% |
| NS(=O)(=O)c1ccc(S(=O)(=O)Nc2cccc3c(Cl)c[nH]c23)cc1 [Indisulam] | -6.45% | -24.4% | -3.02% |
| COC(=O)C1=C(C)NC(C)=C([N+](=O)[O-])C1c1ccccc1C(F)(F)F (racemic) | -43.6% | -7.91% | -0.605% |
| CN(C)C(=O)C(CCN1CCC(O)(c2ccc(Cl)cc2)CC1)(c1ccccc1)c1ccccc1 | -14.4% | 0.63% | -0.755% |
| OCCN1CCN(CCCN2c3ccccc3Sc3ccc(C(F)(F)F)cc32)CC1 | -11.9% | 12% | 3.6% |
| CN(C)CCCN1c2ccccc2Sc2ccc(Cl)cc21 [Chlorpromazine HCl] | -4.4% | -6.37% | -2.69% |
| Nc1ncn([C@@H]2O[C@H](CO)[C@@H](O)[C@H]2O)c(=O)n1 | -45.6% | -13.2% | -5.21% |
| O=C(O)c1ccccc1Nc1ccc(CCc2ccc(Cl)c(Cl)c2)cc1 | -23.6% | 8.33% | 0.125% |
| C[C@H]1NCc2cc(-c3ccc4c(=O)c(C(=O)O)cn(C5CC5)c4c3OC(F)F)ccc21 [Garenoxacin (Mesylate hydrate)] | -29% | -3.04% | -1.59% |
| CN(C)CCCN1c2ccccc2Sc2ccc(C(F)(F)F)cc21 | -28.3% | 6.11% | 1.67% |
| Oc1ccc(/C=C/c2cc(O)cc(O)c2)cc1 [Resveratrol] | -25.5% | 5.43% | 2.06% |
| COC1CCN(c2cccc(-c3cc(NC(C)=O)nc(-n4nc(C)cc4C)n3)n2)CC1 | -25.1% | 7.56% | -1.86% |
| CC[n+]1c(-c2ccccc2)c2cc(N)ccc2c2ccc(N)cc21 | 39.8% | -32.8% | -12.2% |
| Cc1ccc(S(=O)(=O)c2ccc([N+](=O)[O-])o2)cc1 | -48.9% | -34% | -12.9% |
| COc1ccc(Cl)cc1C(=O)NCCc1ccc(S(=O)(=O)NC(=O)NC2CCCCC2)cc1 | -51.9% | -0.06% | 3.14% |
| O=C1Nc2ccc(Cl)cc2[C@@](C#CC2CC2)(C(F)(F)F)O1 [Efavirenz] | 0.88% | -1.3% | 0.45% |
| CC[N+](C)(CC)CCC[n+]1c(-c2ccccc2)c2cc(N)ccc2c2ccc(N)cc21 [propidium-iodide] | 58.8% | -10.7% | -3.16% |
| CN1CCC(=C2c3ccccc3Sc3ccccc32)CC1 | -29.9% | -4.99% | -1.33% |
